Only some compounds are listed: those with a hit (about 2.2% of all), similar ones and a draw of the others.
RTF Ca sens act: cardiac RTF calcium sensitivity activators, primary screen, biochemical, IANBD-TnC fluorescence, EC20 calcium; Troponin I, cardiac muscle (Homo sapiens) + Troponin T, cardiac muscle (Homo sapiens) + …; IANBD-labeled TnC RTF fluorescence at EC20 calcium; 0% EC20 calcium, 100% full calcium; activation, % at 7.2 µM; 340,000 tested, 0.24% active;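 active = activation above the mean over all tested compounds plus 3 SD, cut at about 30% in these data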;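 note: rise in fluorescence read as greater calcium sensitivity of cardiac thin filaments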
Cardiac RTF inh: cardiac RTF calcium sensitivity inhibitors, primary screen, biochemical, IANBD-TnC fluorescence, EC70 calcium. Troponin I, cardiac muscle (Homo sapiens) + Troponin T, cardiac muscle (Homo sapiens) + …. IANBD-labeled cardiac RTF, Ca2+ fluorescence. inhibition, % at 7.15 µM. 340,000 tested, 0.12% active. AID 493244, 2011;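 active = inhibition above the mean inhibition of all tested compounds plus 3 SD, cut at about 17% in these data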;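 note: assay run at fixed EC70 calcium of 1.6 mM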
CRFR2-BP ag: agonists of CRF-BP/CRF-R2 complex, primary screen, cell-based, HEK293, calcium dye fluorescence, uHTS; calcium dye fluorescence (FLIPR); percent of saturating CRF peptide response; activation, % at 13.2 µM; 350,000 tested, 0.46% active; AID 588473, 2011;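 active = activation of at least 50%, plus an integration ratio under a set limit after plate pattern correction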;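 note: plate controls were neutral control wells without compound for no effect and CRF at EC100 for full effect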
CRFR2-BP antag: antagonists of CRF-BP/CRF-R2 complex, primary screen, cell-based, HEK293, calcium dye fluorescence, uHTS; CRF-induced calcium fluorescence; inhibition, % at 11.8 µM; 350,000 tested, 0.59% active; AID 588475, 2011;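 active = inhibition of the ligand-induced calcium signal above about 50% at the single tested concentration, limit read from the data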
Myeloid diff MLP: induction of myeloid progenitor differentiation, primary screen, cell-based, flow cytometry, MLPCN library. calls only at 10 µM. AID 624256, 2012. ER-HoxA9 myeloid progenitors, lysozyme-GFP differentiation. 360,000 tested, 1% active;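 active = normalized GFP-positive differentiation at or above the plate's own cutoff, the solvent-only control mean plus 3 SD; inconclusive = no clear call, values can overlap the other calls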;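 note: cells exposed to compound for four days before flow analysis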
An asterisk follows results filed as active; i = inactive; ? = inconclusive; nt = no result given; + = active, no number; ! = not active in a repeat.

SMILES	RTF Ca sens act	Cardiac RTF inh	CRFR2-BP ag	CRFR2-BP antag	Myeloid diff MLP
COc1ccc([C@@H]2[C@@H]3C(=O)N(C(C)(C)C)C(=O)[C@@H]3[C@]3(C)C(=O)N(c4ccccc4)C(=O)N23)cc1	-3.0	1.2	19.6	0.9	+
COC(=O)C1=CO[C@@H](O[C@@H]2O[C@H](CO)[C@@H](O)[C@H](O)[C@H]2O)C2C(CO)=CCC12 (stereo partly drawn)	-2.8	5.1	3.7	-1.2	i
COc1cc(N2CCCC2)c(OC)cc1/C=C1/NC(=S)NC1=O	78.9*	-82.5	177.7*	-168.3	+
Nc1c(CNCc2nnn(Cc3ccccc3)c2N)nnn1Cc1ccccc1	nt	nt	-0.8	-1.4	i
C=CCN1C(=O)/C(=C2/Sc3ccc(OC)cc3N2CC)SC1=S	4.5	0.1	68.3*	-39.0	i
Cc1cccc(N2CCN(S(=O)(=O)c3ccc(Cl)nc3)CC2C)c1 (stereo not drawn)	-1.3	2.0	-0.1	75.8*	i
Cc1ccc2cccc(Oc3ncnc4scc(-c5ccccc5)c34)c2n1	-5.3	0.9	0.5	65.9*	i
NC(=O)C(=O)N/N=C/c1c(F)c(F)c(F)c(F)c1F	-1.6	2.4	0.9	35.5	i
C=CCn1c(O)c(CN2CCCCC2)c(C)c(C#N)c1=O	7.7	-5.6	5.0	1.9	i
COc1ccc(C(=O)OCC(=O)N(C)C2CCS(=O)(=O)C2)cc1S(=O)(=O)N(C)Cc1ccccc1 (stereo not drawn)	4.2	3.2	-2.5	109.4*	i
O=C1C2=C(SCCS2)C(=O)N1CCCO	5.9	-12.8	59.2*	33.9	i
Cc1ccc(C(=O)NNC(=S)NC(=O)COc2ccccc2)cc1	-4.2	-2.3	141.7*	-62.7	nt
Cc1sc2ncnc(Sc3ccccc3C(=O)Nc3ccc(Br)cc3)c2c1C	-4.6	0.7	-2.1	1.6	i
CCCCn1c(/C=N/Nc2nc3ccccc3[nH]2)nc2ccccc21	-5.1	5.5	-0.3	-8.2	+
COc1ccccc1NS(=O)(=O)c1ccc(O)c(C(=O)OCC(=O)N2CCc3ccccc32)c1	-8.0	-5.2	-0.5	-9.0	i
COc1ccc2c(c1)c(CC(=O)Nc1cc(C)ccc1C)c(C)n2C(=O)c1ccc(Cl)cc1	0.2	6.2	88.8*	-96.8	+
CCOc1ccccc1N1CCN(C(=O)c2ccccc2SCC(=O)N2CCCC2)CC1	-3.8	1.6	-0.4	0.0	i
Cc1cc(=O)oc2c(C)c(OCC(=O)NCc3ccccn3)ccc12	-3.7	-1.1	0.3	-2.3	i
COC(=O)c1ccc(CNC(=O)c2ccc(S(=O)(=O)N(C)c3ccccc3OC)cc2)cc1	2.4	0.3	-0.4	-1.4	i
Nc1ccc2c3c(cccc13)CC2	15.6	-116.1	2.6	4.4	+
Cc1[nH]nc2c1C(c1ccco1)C(C#N)=C(N)O2 (stereo not drawn)	7.2	-10.5	2.5	-14.7	i
CCN(CC)S(=O)(=O)c1cc(OC)c(Cl)cc1Cl	-2.8	-7.6	-0.9	6.8	i
CC(Sc1nc2c(cc1C#N)CCCCC2)C(=O)O (stereo not drawn)	nt	nt	3.3	-12.6	nt
CS(=O)(=O)c1ccc(C(=O)CN2C(=O)NC3(CCCc4ccccc43)C2=O)cc1 (stereo not drawn)	1.6	-9.3	0.4	53.4*	i
COc1ccc([C@H]2C[C@@H](n3cc(COC(=O)c4ccccc4)nn3)[C@H](O)CN2C(=O)C2CCCCC2)cc1	nt	nt	-0.9	-12.3	i
SMILES	RTF Ca sens act	Cardiac RTF inh	CRFR2-BP ag	CRFR2-BP antag	Myeloid diff MLP
O=C1/C(=C\c2ccc(Br)o2)SC(=Nc2ccccc2)N1c1ccccc1	4.6	-10.3	-1.5	-13.9	+
CCOc1ccc(CC(=O)N/N=C/c2cccnc2)cc1	10.8	-11.5	-2.9	5.1	i
CC(C)(C)C(=O)c1sc2nc(-c3cccs3)cc(C(F)(F)F)c2c1N	21.8	-22.1	82.8*	-32.3	+
O=c1c2ccccc2nc(COc2ccccc2)n1/N=C/c1cn[nH]c1-c1ccccc1	-2.7	-1.8	2.2	-4.3	+
O=C(Nc1cccc(C(F)(F)F)c1)Nc1nnc([C@@H]2C[C@H](O)[C@@H](CO)O2)s1	nt	nt	nt	nt	i
O=S1(=O)CC(N2CC=CC2)CN1Cc1cn(Cc2ccc(F)cc2)nn1 (stereo not drawn)	nt	nt	nt	nt	i
O=C(Cn1ncc2c([nH]c3ccccc32)c1=O)Nc1ccc(CN2CCCCC2)cc1	-7.0	2.6	-0.8	-8.4	+
COc1cccc(CNc2nc(-c3cccnc3)nc3ccccc23)c1	-4.8	-6.9	-2.3	95.7*	i
O=C(Nc1ccc(S(=O)(=O)N2CCCCC2)cc1)C1CCN(C(=O)c2ccco2)CC1	-1.7	-11.3	-3.9	0.8	+
O=C(Nc1ccc(F)c(Cl)c1)c1cc(C2CCCN(S(=O)(=O)c3cccc4cccnc34)C2)on1 (stereo not drawn)	nt	nt	nt	nt	i
CC(=O)Nc1sc(N/N=C/c2ccccc2)nc1-c1ccc(C)cc1	-4.8	-1.6	0.2	5.7	i
Cc1ccc(S(=O)(=O)N2[C@@H](c3cccc(Cl)c3)C(C(=O)OC(C)(C)C)=CC[C@H]2c2cccc(Cl)c2)cc1	nt	nt	nt	nt	i
COc1cc(/C=N/N2C(=O)CSC2=S)ccc1O	-1.7	-26.5	-2.4	6.3	i
CC(=O)Nc1ccc(/C=C/c2ccc3cccc([N+](=O)[O-])c3n2)cc1	-2.4	-7.3	-2.6	-6.0	+
CCOC(=O)c1ccc(NC(=O)CSc2nc(=O)n(CCN3CCOCC3)c3c2CCC3)cc1	-4.3	-4.3	-5.0	26.1	i
CCCCOc1ccc2c(c1)/C(=C(\C(Cl)=C(Cl)Cl)[N+](=O)[O-])N2	-2.2	6.4	0.3	67.8*	+
CC1CCN(c2ccc3c(c2)S(=O)(=O)c2cccc(C(=O)NC[C@@H]4CCCO4)c2C3=O)CC1	5.9	-20.8	20.9	-3.8	i
COc1ccc(Nc2ncnc3sccc23)cc1	-2.7	-12.6	3.5	-1.3	i
CC1(C)S[C@@H]2[C@H](NC(=O)[C@H](N)c3ccccc3)C(=O)N2[C@H]1C(=O)O	-3.2	8.1	-2.0	19.5	+!
c1ccc(-c2cc3nccc(-c4ccccn4)n3n2)cc1	-6.1	-10.1	-1.9	59.6*	i
CN1C(=O)/C(=C/C=C2/CCCN2C)N(C)C1=S	8.2	-4.7	2.8	6.2	i
Cc1c(CN2CCCC(C)C2)c(O)n(CCO)c(=O)c1C#N (stereo not drawn)	35.4*	3.7	2.8	-4.0	i
N/C(=N\OC(=O)/C=C/c1ccccc1)c1ccccc1	5.6	-1.9	-0.1	7.5	i
CC(=O)N=c1sc(S(N)(=O)=O)nn1C	-4.0	5.0	-1.9	110.9*	i
CN(C)c1ccc(/C=C2\SC(N3CCCCC3)=NC2=O)cc1	39.9*	-75.0	51.0*	-59.2	i
